Source: PubChem BioAssay (Broad Institute)
MITF inh: inhibitors of MITF; inhibition, % (concentration not given with the values); TRPM1 promoter luciferase, luminescence, 24 h; AID 2240; hit rate 0.28% among 37,000; in the data active = inhibition above about 85%; inconclusive = no clear call, values can overlap the other calls; inactive = below about 68%;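 note: human melanocyte line stably carrying TRPM1 promoter luciferase reporter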
Shh pathway inh: Sonic Hedgehog pathway inhibition; Shh-LIGHT2 Gli-luciferase reporter, 30 h; inhibition, % (concentration not given with the values); hit rate 2.1% among 22,000; AID 2313;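 active = mean inhibition across valid replicates above about 65%, limit read from the data; inconclusive = mean under the limit, yet half or more replicates past it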;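 note: pathway switched on by Shh-conditioned medium diluted 1 in 25 in low serum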
NOMO-1 viab: STK33 inhibitor candidate reducing NOMO-1 cell viability; NOMO-1 AML viability, CellTiter-Glo luminescence, 72 h; inhibition, % (no concentration beside the values); hit rate 7.5% among 37,000; in the data active = inhibition above about 80%; inconclusive = no clear call, values can overlap the other calls
An asterisk follows results filed as active; ? = inconclusive; / = not tested or not shown. In the library only some 8.1% were active in any assay of this set; here they are far more common.

SMILES	MITF inh	Shh pathway inh	NOMO-1 viab
Cc1cc(OC(=O)N(C)C)cc(=O)n1C	-28	-6	17
C=CCC1(NCCc2ccccc2)CCCCC1	-20	/	14
CO[C@H]1[C@H](O)[C@H](O[C@H]2CC[C@]3(C)C4CC[C@]5(C)[C@H](C6=CC(=O)OC6)CC[C@]5(O)C4CC[C@@H]3C2)O[C@@H](C)[C@@H]1O[C@@H]1O[C@H](CO[C@@H]2O[C@H](CO)[C@@H](O)[C@H](O)[C@H]2O)[C@@H](O)[C@H](O)[C@H]1O (stereo not given in full)	31	-5	119*
C/C=C\C(C)=C\[C@H](C)C(=O)C[C@H](O)CC1CC(=O)NC(=O)C1	52	53	77
CC(C)c1cc2c(cc1O)[C@@]1(C)C[C@@H](O)CC(C)(CO)C1CC2 (stereo not given in full)	-7	-4	18
CC(C)(C)C(=O)C(Oc1ccc(Cl)cc1)n1cncn1 (stereo not given)	-3	4	5
CCN1CC2(COC)CCC(O)C34C5CC6C(OC)CC(O)(C5C6O)C(C(OC)C23)C14 (stereo not given)	-2	-17	1
COc1ccc([C@H]2Oc3c(I)c(OC)cc(OC)c3C[C@@H]2O)cc1OC	7	28	22
C=C1C(=O)O[C@@H]2/C=C(/C)CC/C=C(/C)C[C@@H](OC(=O)/C(=C/CO)CO)C12 (stereo not given in full)	39	32	119*
CC(C)c1cc2c(cc1O)[C@@]1(C)C[C@@H](O)CC(C)(C)C1CC2 (stereo not given in full)	-4	-21	103*
C[C@@H]1O[C@@H](O[C@H]2[C@H](O)[C@@H](O)[C@H](O[C@@H]3C=C4CC[C@@H]5C(CC[C@]6(C)[C@@H](c7ccc(=O)oc7)CC[C@]56O)[C@@]4(C)CC3)O[C@@H]2CO)[C@H](O)[C@H](O)[C@H]1O (stereo not given in full)	51	-7	124*
CC1(C)C2CC(=O)[C@]3(C)C(CC[C@@]4(C)[C@H](c5ccoc5)OC(=O)[C@H]5O[C@]543)[C@@]2(C)C(=O)C[C@H]1O (stereo not given in full)	-12	-13	17
CCC(C)[C@H]1O[C@]2(C=C[C@@H]1C)C[C@@H]1C[C@@H](C/C=C(\C)[C@@H](OC3C[C@H](OC)C(O[C@H]4C[C@H](OC)[C@@H](O)[C@H](C)O4)[C@H](C)O3)[C@@H](C)/C=C/C=C3\CO[C@@H]4[C@H](O)C(C)=C[C@@H](C(=O)O1)[C@]34O)O2 (stereo not given in full)	100*	5	104*
O=c1c2ccccc2[nH]c(=S)n1-c1cc(C(F)(F)F)cc(C(F)(F)F)c1	9	18	4
COC1CC(OC2C(C)OC(OC3C(C)OC(OC4C(C)OC(O[C@H]5CC[C@@]6(C)C(=CC[C@]7(O)C6CC(OC(=O)c6ccccc6)[C@@]6(C)[C@]7(O)CC[C@@]6(O)C(C)=O)C5)CC4OC)CC3OC)CC2OC)OC(C)C1O (stereo not given in full)	35	-48	120*
COc1ccc2c(c1)/C(=C/c1cnc[nH]1)C(=O)N2	30	3	98*
CC(=O)O[C@H]1C[C@H](O[C@H]2[C@@H](O)C[C@H](O[C@H]3[C@@H](O)C[C@H](O[C@H]4CC[C@@]5(C)C(CCC6C5C[C@@H](O)[C@]5(C)[C@@H](C7=CC(=O)OC7)CC[C@]65O)C4)O[C@@H]3C)O[C@@H]2C)O[C@H](C)[C@H]1O[C@@H]1O[C@H](CO)[C@@H](O)[C@H](O)[C@H]1O (stereo not given in full)	29	-12	107*
C[C@]12C=CC(=O)C=C1CCC1C2CC[C@]2(C)C(=O)CCC12 (stereo not given in full)	-12	-25	-17
COC(=O)C1=CCCN(C)C1	-2	15	4
c1ccc2nc(N3CCNCC3)ccc2c1	-5	?	8
COC(=O)c1ccc(OP2(=O)COc3ccccc3OC2)cc1	-3	-12	6
COC(=O)[C@@]1(O)C[C@@H]2O[C@@]1(C)n1c3ccccc3c3c4c(c5c6ccccc6n2c5c31)C(=O)NC4	28	60	124*
CCOC(=O)c1c(C)n(C2CCCCC2)c2ccc(O)cc12	-1	23	25
COc1cc2c(cc1OC)-c1c(oc3c4c(ccc3c1=O)OC(C(C)C)C4)CO2 (stereo not given)	-6	-11	13
C[C@]12CCC(=O)C=C1CC[C@@H]1[C@@H]2C(=O)C[C@]2(C)C(=O)CC[C@@H]12	4	-23	17
SMILES	MITF inh	Shh pathway inh	NOMO-1 viab
CCOP(=S)(OCC)SCn1c(=O)oc2cc(Cl)ccc21	17	14	25
CCc1cccc(CC)c1N(COC)C(=O)CCl	26	11	50
C/C=C/[C@@H]1[C@H]2C[C@@H](C)CC[C@@H]2C(C)=C[C@H]1C(=O)c1c(O)c(-c2ccc(O)cc2)c[nH]c1=O	20	-9	52
CC[C@H]1C2C[C@H]3[C@@H]4N(C)c5ccccc5C45C[C@H](C2[C@H]5O)N3[C@@H]1O (stereo not given in full)	6	36	27
CCCCSP(=O)(SCCCC)SCCCC	2	8	-12
C[C@@H]1O[C@@H](OC2CCC3(C)C4CCC5(C)C(C6=CC(=O)OC6)CCC5(O)C4CC[C@H]3C2)[C@H](O)[C@H](O)[C@H]1O (stereo not given in full)	2	18	109*
CCCN1CCc2cc(O)cc3c2[C@H]1Cc1ccc(O)c(O)c1-3	-7	41	109*
c1ccc2sc(C3(N4CCCCC4)CCCCC3)cc2c1	-10	10	58
COC(=O)[C@H]1O[C@@H]2C[C@H]3OC(n4cnc5c(N)ncnc54)[C@H](OC)[C@H]3O[C@@]2(O)[C@@H](O)[C@@H]1O (stereo not given in full)	9	-7	10
CC(C)C12CN3CCN(CC(C3)/C1=N/N)C2	-10	-24	-10
COc1ccc2c(c1OC)C(=O)O[C@@H]2[C@@H]1c2cc3c(cc2CCN1C)OCO3	-9	-2	-27
COc1ccc(C(=O)O[C@H]2CC[C@@]3(C)[C@@H]4CC[C@H]5[C@]6(O)C[C@H](O)[C@@]7(O)[C@@H](CN8C[C@@H](C)CC[C@H]8[C@@]7(C)O)[C@]6(O)C[C@@]53O[C@]24O)cc1OC	-10	-20	-7
O=c1c2ccccc2[nH]c(=S)n1-c1ccc(Cl)c(Cl)c1	-7	-23	29
Cc1cc(OCC(=O)N(C)C)c2c3c(c(=O)oc2c1)CCCC3	-4	/	-6
COc1ccc(C[C@H]2NC[C@H](O)[C@H]2OC(C)=O)cc1	104*	107*	120*
C=CCN1C(=O)/C(=C/c2cc(C)n(-c3ccccn3)c2C)C(=O)NC1=S	-11	-9	111*
Nc1ccc(CCN2CCN(c3cccc(C(F)(F)F)c3)CC2)cc1	7	42	47
COc1c2c(c(CC=C(C)C)c3oc(=O)c(-c4ccc(O)cc4)c(O)c13)OC(C)(C)C=C2	-11	24	23
